Assay [1] in a line: Nuclear factor erythroid 2-related factor 2/antioxidant responsive element (Nrf2/ARE) small molecule agonists: qHTS cell viability counter screen in human keratinocytes (AID 1919968; active means well fitted curve in the direction sought with a large enough effect in the repeat runs; an effect the other way counts as inactive or inconclusive; further: nearly all actives have a fitted effect of over 55% in size). The gist of the method: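 Fluorescence read-out from CellTiter-Fluor after 1 h at 37 C. Wells held HaCaT-derived ARE-luciferase reporter cells (1,500/well) treated 23 h with DMSO-dissolved compounds. Run in the same wells as the luciferase agonist read.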

Assay [2] in a line: Nuclear factor erythroid 2-related factor 2/antioxidant responsive element (Nrf2/ARE) small molecule agonists: luciferase reporter gene qHTS assay in human keratinocytes (AID 1919969). Further: nearly all actives have a fitted effect of over 35% in size. Further: potency means the concentration at half of the fitted maximal effect.
The target in assay [3] is KiSS-1 receptor (Homo sapiens) (UniProt Q969F8). Briefly: Human kisspeptin (KISS1R) small molecule agonists, calcium flux assay in KISS1R-HEK293 cells (AID 1920064; active means well fitted curve in the direction sought with a large enough effect in the repeat runs; an effect the other way counts as inactive or inconclusive). The gist of the method: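 Calcium flux read-out: kinetic fluorescence at Ex/Em=480/540, 1 s intervals over 3 min, after pin-tool compound addition to dye-loaded KISS1R-HEK293 cells. Fifteen concentrations, triplicates.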
KiSS-1 receptor (Homo sapiens), sequence (Q969F8 whole entry, looked up): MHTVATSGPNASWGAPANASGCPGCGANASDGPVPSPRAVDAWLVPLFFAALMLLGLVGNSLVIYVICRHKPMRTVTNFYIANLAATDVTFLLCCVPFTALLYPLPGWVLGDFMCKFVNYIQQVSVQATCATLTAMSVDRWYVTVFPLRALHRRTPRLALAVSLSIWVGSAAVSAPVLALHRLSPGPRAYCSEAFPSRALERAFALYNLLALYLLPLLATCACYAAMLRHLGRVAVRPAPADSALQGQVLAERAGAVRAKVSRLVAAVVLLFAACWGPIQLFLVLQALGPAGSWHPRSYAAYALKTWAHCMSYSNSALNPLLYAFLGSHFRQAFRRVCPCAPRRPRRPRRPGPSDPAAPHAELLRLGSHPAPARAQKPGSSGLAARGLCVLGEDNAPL

Assay [4] can be described thus: G protein-coupled receptor (GPCR) small molecule agonists, calcium flux assay: HEK293 wild type cell line counter screen (AID 1920065). The gist of the method:
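Agonist mode; 18 h seeding at 37 C, 1 h dye load at 37 C; compounds pinned from DMSO, ATP as positive control; kinetic fluorescence 480/540 nm, 3 min, 1 s reads; 15 concentrations, triplicate.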

The nature of assay [5]: p53 small molecule agonists, cell-based qHTS assay with human liver microsomes (AID 1963577).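 Further: p53 response element beta-lactamase reporter cells with liver microsomes plus NADPH.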 The gist of the method:
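16 h, 37 C exposure of p53RE-bla cells to compounds with human liver microsomes and NADPH (0.5 mg/mL final each); detection via LiveBLAzer mixture, 2 h dark at room temperature.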

Assay [6] in a line: p53 small molecule agonists, cell-based qHTS assay with rat liver microsomes (AID 1963578). The gist of the method: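 With rat liver microsomes and NADPH present (0.5 mg/mL final each), p53RE-bla cells are treated with compound for 16 h at 37 C. LiveBLAzer detection mixture is then applied for 2 h at room temperature in the dark.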
Assay [7] in a line: p53 small molecule agonists, cell-based qHTS assay with human liver microsomes: qHTS cell viability counter screen (AID 1963579). Further: nearly all actives have a fitted effect of over 45% in size. The gist of the method:
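In this multiplexed counter screen, the reporter plates were subsequently treated with CellTiter-Glo so that cell viability, reflected by luminescence, could be recorded for p53RE-bla cells dosed 16 h with compounds under microsomal activation (HLM and NADPH).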

Assay [8] in a line: p53 small molecule agonists, cell-based qHTS assay with rat liver microsomes: qHTS cell viability counter screen (AID 1963580). Further: nearly all actives have a fitted effect of over 45% in size. In outline:
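After the beta-lactamase ratio was read, CellTiter-Glo was added to the same wells and luminescence measured at 30 min; cells had been treated 16 h at 37 C with compounds, rat liver microsomes and NADPH (0.5 mg/mL final each).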

Assay [9] is described as follows: p53 small molecule agonists, cell-based qHTS assay: qHTS cell viability counter screen (AID 1963581). Further: nearly all actives have a fitted effect of over 45% in size. The gist of the method:
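Cytotoxicity read-out: ATP-based luminescence (CellTiter-Glo, 30 min RT) measured in the same wells as the p53 reporter assay, HCT-116 p53RE-bla cells, 16 h compound exposure at 37 C.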

Assay [10] has as its target 5-hydroxytryptamine receptor 2A (Homo sapiens) (UniProt P28223). Briefly: 5-hydroxytryptamine receptor 2A (HTR2A) small molecule antagonists, cell-based qHTS assay (AID 1963586). Further: nearly all actives have a fitted effect of over 45% in size. The gist of the method:
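CHO cells stably expressing human HTR2A were plated for 18 h at 37 C, then loaded with calcium dye for 1 h. Compounds were preincubated 5 min at room temperature before DOI (4 nM solution) was added. Kinetic fluorescence was read for 3 min.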

Assay [11] has the same target. Briefly: 5-hydroxytryptamine receptor 2A (HTR2A) small molecule agonists, cell-based qHTS assay (AID 1963587). Further: nearly all actives have a fitted effect of over 30% in size. In outline: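 CHO cells stably expressing human HTR2A, plated 18 h, loaded with calcium dye 1 h at 37 C. Agonist mode: compounds added and intracellular calcium fluorescence recorded kinetically for 2 min at 1 sec intervals.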
The target of assay [12] is Muscarinic acetylcholine receptor M1 (Homo sapiens) (UniProt P11229). As to the kind of experiment: Cholinergic receptor muscarinic 1 (CHRM1) small molecule antagonists, cell-based qHTS assay (AID 1963588). Further: nearly all actives have a fitted effect of over 40% in size. In outline: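 Compounds were tested at 15 concentrations in three independent runs. Dye-loaded CHRM1-CHO cells were exposed 5 min at room temperature before stimulation by acetylcholine added at 50nM. Intracellular calcium was read kinetically on FDSS for 3 min.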
Muscarinic acetylcholine receptor M1 (Homo sapiens), sequence (P11229 whole entry, looked up): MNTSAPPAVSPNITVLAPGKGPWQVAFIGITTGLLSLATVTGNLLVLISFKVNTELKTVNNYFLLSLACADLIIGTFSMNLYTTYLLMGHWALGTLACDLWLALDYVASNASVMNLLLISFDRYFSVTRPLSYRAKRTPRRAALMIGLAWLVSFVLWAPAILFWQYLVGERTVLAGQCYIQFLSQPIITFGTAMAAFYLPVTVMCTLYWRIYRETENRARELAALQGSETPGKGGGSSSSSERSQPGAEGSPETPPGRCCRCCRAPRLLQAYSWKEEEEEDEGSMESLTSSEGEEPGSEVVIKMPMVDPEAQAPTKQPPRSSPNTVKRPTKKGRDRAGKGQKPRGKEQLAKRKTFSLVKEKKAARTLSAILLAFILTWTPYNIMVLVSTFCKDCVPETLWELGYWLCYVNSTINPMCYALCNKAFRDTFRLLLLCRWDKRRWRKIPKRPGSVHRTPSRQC

Assay [13] has the same target. As to the kind of experiment: Cholinergic receptor muscarinic 1 (CHRM1) small molecule agonists, cell-based qHTS assay (AID 1963589). Further: nearly all actives have a fitted effect of over 35% in size. In outline: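 Calcium flux read-out: kinetic fluorescence at 1 sec intervals after pin-tool compound addition to dye-loaded CHRM1-CHO cells (human M1). Agonist mode; 15 concentrations tested in triplicate independent runs.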
A short description of assay [14]: cAMP Responsive Elements (CRE) small molecule agonists, cell-based qHTS assay (AID 1963590). In outline:
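Beta-lactamase reporter readout: LiveBLAzer B/G FRET substrate, 2 h at room temperature, added after 3 h compound treatment of CRE-bla HEK 293T cells at 37 C/5% CO2.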

The target in assay [15] is Beta-2 adrenergic receptor (Homo sapiens) (UniProt P07550). As to the kind of experiment: Adrenergic beta2 receptor (ADRB2) small molecule antagonists, cell-based qHTS assay (AID 1963592). Further: series mostly up to about 92 µM; nearly all actives have a fitted effect of over 50% in size. The gist of the method:
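Assay format: CHO-ADRB2 cells, 18-20hr seeding at 37C/5% CO2, then compound plus 1nM isoproterenol agonist mix for 0.5hr RT. Homogeneous time-resolved fluorescence cAMP detection after 1hr, expressed as 665/615 nm ratio.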

For assay [16], the target named is D(2) dopamine receptor (Homo sapiens) (UniProt P14416). Briefly: Dopamine D2 receptor (DRD2) small molecule agonists, cell-based qHTS assay (AID 1963594). Further: nearly all actives have a fitted effect of over 35% in size. The gist of the method: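 HEK293 cells stably expressing human DRD2, pre-treated with PDE inhibitor Ro20-1724 (0.1 mM final) and compound 10 min at room temperature, then stimulated with NKH477 (200nM […]) for 30 min. cAMP read by HTRF (665/620 nm).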
D(2) dopamine receptor (Homo sapiens), sequence (P14416 whole entry, looked up): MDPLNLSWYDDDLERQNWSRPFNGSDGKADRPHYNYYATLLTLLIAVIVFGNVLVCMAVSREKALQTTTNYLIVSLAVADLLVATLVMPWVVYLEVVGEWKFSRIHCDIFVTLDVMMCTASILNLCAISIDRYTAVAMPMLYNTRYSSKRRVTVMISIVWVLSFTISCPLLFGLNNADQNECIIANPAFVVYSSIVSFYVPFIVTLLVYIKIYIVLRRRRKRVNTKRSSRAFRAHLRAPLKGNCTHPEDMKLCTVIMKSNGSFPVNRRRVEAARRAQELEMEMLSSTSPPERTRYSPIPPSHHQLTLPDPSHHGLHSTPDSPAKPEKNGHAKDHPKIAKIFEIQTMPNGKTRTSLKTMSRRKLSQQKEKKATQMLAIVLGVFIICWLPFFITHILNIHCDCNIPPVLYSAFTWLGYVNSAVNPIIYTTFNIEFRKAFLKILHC

Assay [17] has the same target. As to the kind of experiment: Dopamine D2 receptor (DRD2) small molecule antagonists, cell-based qHTS assay (AID 1963595; active means well fitted inhibition curve with a large enough effect in the signal ratio in the repeat runs, with a control signal flat; the % refers to the signal ratio). The gist of the method: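 In this cell-based antagonist screen, compounds act for 10 min at room temperature before a 30 min challenge with 12 nM quinpirole and 200 nM NKH477. cAMP is quantified by HTRF competition in DRD2-HEK293 cells containing 0.1 mM Ro20-1724.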

The nature of assay [18]: p53 small molecule agonists, cell-based qHTS assay (AID 1963582; active means well fitted activation curve with a large enough effect in the signal ratio in the repeat runs, not every such curve was filed as active; the % refers to the signal ratio). In outline:
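Fluorescence intensity read-out of a beta-lactamase reporter under a p53 response element. Cells were exposed to DMSO-dissolved compounds for 16 h at 37 C, then developed with FRET substrate for 2 h at RT.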

Assay [19] is described as follows: cAMP Responsive Elements (CRE) small molecule antagonists, cell-based qHTS assay (AID 1963591; active means well fitted inhibition curve with a large enough effect in the signal ratio in the repeat runs, not every such curve was filed as active; the % refers to the signal ratio). The gist of the method:
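HEK293T CRE-bla; 18 h preincubation; compound pin-transfer; NKH477 0.25 uM final, 3 h, 37 C; LiveBLAzer FRET substrate 2 h RT.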

Values without a mark were called inactive. Records with an inconclusive call do not appear. Activity calls are given as the source filed them. Unless noted, the call rests on the fitted dose curve.

Beta-2 adrenergic receptor (Homo sapiens), sequence (P07550 whole entry, looked up): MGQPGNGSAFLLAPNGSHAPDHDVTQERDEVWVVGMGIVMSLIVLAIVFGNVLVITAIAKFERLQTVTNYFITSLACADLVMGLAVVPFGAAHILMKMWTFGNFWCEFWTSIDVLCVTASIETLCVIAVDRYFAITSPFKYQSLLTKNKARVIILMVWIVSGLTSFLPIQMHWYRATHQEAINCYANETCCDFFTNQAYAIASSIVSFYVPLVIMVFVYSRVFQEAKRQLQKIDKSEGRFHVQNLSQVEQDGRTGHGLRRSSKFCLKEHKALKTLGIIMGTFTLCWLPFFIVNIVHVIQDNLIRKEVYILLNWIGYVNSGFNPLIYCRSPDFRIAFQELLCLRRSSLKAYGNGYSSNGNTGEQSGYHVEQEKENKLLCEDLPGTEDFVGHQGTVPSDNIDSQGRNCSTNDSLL
5-hydroxytryptamine receptor 2A (Homo sapiens), sequence (P28223 whole entry, looked up): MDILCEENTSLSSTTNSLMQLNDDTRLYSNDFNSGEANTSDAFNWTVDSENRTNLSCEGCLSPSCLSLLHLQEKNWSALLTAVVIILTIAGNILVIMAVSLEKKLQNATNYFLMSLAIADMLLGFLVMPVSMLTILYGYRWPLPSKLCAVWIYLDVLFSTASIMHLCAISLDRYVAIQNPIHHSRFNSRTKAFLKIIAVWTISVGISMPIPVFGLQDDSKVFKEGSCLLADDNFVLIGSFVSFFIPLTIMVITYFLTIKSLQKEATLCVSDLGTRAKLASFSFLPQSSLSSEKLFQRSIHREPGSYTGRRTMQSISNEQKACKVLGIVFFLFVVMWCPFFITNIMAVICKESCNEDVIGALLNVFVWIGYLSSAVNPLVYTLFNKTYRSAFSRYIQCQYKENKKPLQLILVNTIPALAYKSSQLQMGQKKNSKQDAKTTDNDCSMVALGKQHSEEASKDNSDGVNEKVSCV

Regarding `CC(C)=CCC/C(C)=C/CC/C(C)=C/CO`, the Potency entry in assay [1], in assay [5], in assay [6], in assay [7], in [8] and in assay [9] was “inactive” in each case. For the same molecule, the Potency result in assay [10], in assay [11], in [12], in assay [13], in assay [14] and in assay [15] was “inactive” each time. The Potency entry in assay [16] and in assay [17] was “inactive” throughout. In addition, the Potency in [2] was 68.6 µM (active). Also, the outcome in [3] and in assay [4] was inactive.
`O=C1c2ccccc2S(=O)(=O)N1CCCCN1CCN(c2ncccn2)CC1`: the Potency entry in assay [1], in assay [2], in [5], in assay [6], in [7] and in assay [8] was “inactive” each time. In addition, the Potency entry in assay [9], in [18], in assay [13], in assay [14], in assay [19] and in [15] was “inactive” in each case. Besides, in [17], the Potency result is “inactive”. Also, the outcome in assay [3] and in [4] was inactive.
As for `CCC(C)(CCCC(C)C)OC(C)=O` (centres undefined), the Potency result in [1], in assay [2], in [5], in assay [6], in assay [7] and in assay [8] was “inactive” each time. The Potency entry in assay [9], in [18], in [11], in assay [12], in [13] and in assay [19] was “inactive” in each case. The Potency result in assay [15], in assay [16] and in assay [17] was “inactive” in each case. Besides, the result in assay [3] and in [4] was inactive.
Turning to `Cn1c(=O)[nH]c2ncn(C)c2c1=O`, the Potency result in assay [1], in assay [2], in assay [5], in [6], in assay [7] and in assay [8] was “inactive” throughout. Moreover, the Potency result in assay [9], in assay [18], in assay [10], in [11], in assay [12] and in assay [13] was “inactive” throughout. The Potency entry in assay [15], in assay [16] and in [17] was “inactive” in each case. For the same molecule, the outcome in assay [3] and in [4] was inactive.
On to `O=[N+]([O-])c1cccc(I)c1`, for which the Potency result in [1], in assay [2], in assay [5], in assay [6], in [7] and in assay [8] was “inactive” each time. Moreover, the Potency result in assay [9], in [18], in [10], in [11], in assay [12] and in assay [19] was “inactive” each time. The Potency result in assay [15] and in assay [16] was “inactive” in each case. For the same molecule, the outcome in assay [3] and in assay [4] was inactive.
Take `CC[C@H]1OC(=O)[C@H](C)[C@@H](O[C@H]2C[C@@](C)(OC)[C@@H](O)[C@H](C)O2)[C@H](C)[C@@H](O[C@@H]2O[C@H](C)C[C@H](N(C)C)[C@H]2O)[C@](C)(O)C[C@@H](C)C(=O)[C@H](C)[C@@H](O)[C@]1(C)O`: the Potency result in assay [1], in [2], in [5], in assay [6], in assay [7] and in [8] was “inactive” each time. The Potency entry in assay [9], in assay [18], in [14], in assay [19], in [15] and in [16] was “inactive” each time. Besides, the result in assay [3] and in assay [4] was inactive.
In the case of `O=C(COCCOCCOCC(=O)Nc1c(I)cc(I)c(C(=O)O)c1I)Nc1c(I)cc(I)c(C(=O)O)c1I`, the Potency entry in assay [1], in [2], in assay [5], in assay [6], in assay [7] and in assay [8] was “inactive” in each case. Further, the Potency result in assay [9], in assay [18], in [10], in assay [11], in assay [12] and in [13] was “inactive” throughout. Besides, the Potency result in assay [14], in assay [19], in [15] and in assay [17] was “inactive” throughout. Besides, the result in assay [3] and in assay [4] was inactive.

For the origin of these results see PubChem BioAssay (Tox21).
